In PubChem BioAssay (Tox21):
Inconclusive results are not listed. Calls of active or inactive are those of the source. Unless noted, calls come from the whole dose curve; as a rule, active = well fitted curve in the direction sought with a large enough effect in the repeat runs; inconclusive = weak or mixed curves; inactive = no such curve, though single readings can be large; an effect the other way counts as inactive or inconclusive.

Assays:
[1] = qHTS assay for small molecule agonists of the p53 signaling pathway (AID 651631; calls by dose curve; note: nearly all actives have a fitted effect of over 15% in size)
In short: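 p53RE-bla HCT-116 cells; compounds 16 h, 37 °C; LiveBLAzer B/G FRET substrate 2 h RT; fluorescence intensity read-out, qHTS format.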

[2] = qHTS assay for small molecules that induce genotoxicity in human embryonic kidney cells expressing luciferase-tagged ATAD5 (AID 651632); note: nearly all actives have a fitted effect of over 15% in size
In short: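 Increased luciferase signal from ATAD5-tagged reporter cells indicates DNA-damage-driven ATAD5 induction. HEK293T cells are treated for 16 hr at 37C before detection with Amplite.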

[3] = qHTS assay for small molecule agonists of the p53 signaling pathway - cell viability (AID 651633; calls by dose curve;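 note: p53RE-bla HCT reporter cells with a stable beta-lactamase p53 reporter; series mostly up to about 83 µM; nearly all actives have a fitted effect of over 30% in size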)
In short: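 Viability counter-read: CellTiter-Glo luminescence (30 min, room temperature) in the same p53RE-bla plates. These plates had been exposed to compounds for 16 h at 37 C.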

[4] = qHTS assay for small molecules that induce genotoxicity in human embryonic kidney cells expressing luciferase-tagged ATAD5 - cell viability (AID 651634; calls by dose curve; note: nearly all actives have a fitted effect of over 25% in size)
In short: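 Cytotoxicity counterscreen in HEK293T cells bearing an ATAD5-luciferase reporter: live-cell protease activity measured by CellTiter-Fluor fluorescence after 15.5 hr compound exposure.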

[5] = qHTS assay for small molecule disruptors of the mitochondrial membrane potential - cell viability (AID 720634; calls by dose curve;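 note: human HepG2 liver cancer cells; series mostly up to about 83 µM; nearly all actives have a fitted effect of over 20% in size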)
In short: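 After overnight attachment at 37 C, HepG2 cells received compound or DMSO vehicle for 1 hr. Viability is then taken from ATP-driven luminescence following a 30 min room-temperature CellTiter-Glo step.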

[6] = qHTS assay to test for compound auto fluorescence at 590 nm (red) in HepG2 cells (AID 720674)
In short: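 1 hr compound incubation on HepG2 cells, 37 C, 5% CO2; plate read ex 540 nm / em 590 nm; intensities reported as Rose Bengal sodium equivalents.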

[7] = qHTS assay to test for compound auto fluorescence at 535 nm (green) in HepG2 cells (AID 720675)
[8] = qHTS assay to test for compound auto fluorescence at 460 nm (blue) in HEK293 cells (AID 720678)
In short: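 Blue read-out at excitation 405 nm and emission 460 nm follows overnight compound exposure of HEK293 cells at 37C in 5% CO2. Activity is given as auto fluorescence equivalency to triamterene.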

[9] = qHTS assay to test for compound auto fluorescence at 535 nm (green) in HEK293 cells (AID 720680)
[10] = qHTS assay to test for compound auto fluorescence at 460 nm (blue) in HEK293 cell free culture (AID 720681)
In short: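 Blue fluorescence (Ex 405/Em 460 nm, triamterene-equivalent) was read immediately after pin transfer of compound or DMSO into medium (DMEM, 10% FBS) without cells.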

[11] = qHTS assay to test for compound auto fluorescence at 535 nm (green) in HEK293 cell free culture (AID 720682)
In short: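 Cell-free medium (DMEM, 10% FBS) receives compound or DMSO by pintool. Plate read directly at Ex 485/Em 535 nm. Signal converted to fluorescein equivalency.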

[12] = qHTS assay to test for compound auto fluorescence at 590 nm (red) in HEK293 cell free culture (AID 720683)
In short: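 Red-channel autofluorescence of compounds in culture medium (DMEM, 10% FBS), no cells, measured at 540/590 nm. Rose Bengal sodium is the reference fluorophore for equivalence.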

[13] = qHTS assay to test for compound auto fluorescence at 590 nm (red) in HepG2 cell free culture (AID 720684)
In short: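 Plate contents were MEM with 10% FBS plus test compound or DMSO, no cells. Fluorescence was recorded with 540 nm excitation and 590 nm emission.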

[14] = qHTS assay to test for compound auto fluorescence at 460 nm (blue) in HepG2 cell free culture (AID 720685)
In short: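 Compound (23 nL) or DMSO pinned into cell-free MEM with 10% FBS; blue fluorescence read at 405/460 nm excitation/emission, expressed as auto-fluorescence equivalency to triamterene.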

[15] = qHTS assay to test for compound auto fluorescence at 535 nm (green) in HepG2 cell free culture (AID 720686)
[16] = qHTS assay to test for compound auto fluorescence at 460 nm (blue) in HepG2 cells (AID 720687)
In short: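 Blue-channel autofluorescence (Ex/Em 405/460 nm, triamterene-equivalent) was measured after 1 hr compound exposure at 37 C, 5% CO2. Cells were HepG2, plated overnight at 37 C in MEM plus 10% FBS.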

[17] = qHTS assay to test for compound auto fluorescence at 590 nm (red) in HEK293 cells (AID 720679)
In short: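 Red channel, Ex/Em 540/590nm; signal expressed as equivalency to Rose Bengal sodium. HEK293, 2,000 cells/well, 10% dialyzed FBS; 23 nL compound pinned after 4-5 hr attachment; overnight 37C/5% CO2 before reading.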

[18] = biological target: Glucocorticoid receptor (Homo sapiens) (UniProt P04150); assay: qHTS assay to identify small molecule antagonists of the glucocorticoid receptor (GR) signaling pathway (AID 720692; active = well fitted inhibition curve with a large enough effect in the signal ratio in the repeat runs, not every such curve was filed as active; the % refers to the signal ratio)
Glucocorticoid receptor (Homo sapiens), sequence (P04150 whole entry, looked up): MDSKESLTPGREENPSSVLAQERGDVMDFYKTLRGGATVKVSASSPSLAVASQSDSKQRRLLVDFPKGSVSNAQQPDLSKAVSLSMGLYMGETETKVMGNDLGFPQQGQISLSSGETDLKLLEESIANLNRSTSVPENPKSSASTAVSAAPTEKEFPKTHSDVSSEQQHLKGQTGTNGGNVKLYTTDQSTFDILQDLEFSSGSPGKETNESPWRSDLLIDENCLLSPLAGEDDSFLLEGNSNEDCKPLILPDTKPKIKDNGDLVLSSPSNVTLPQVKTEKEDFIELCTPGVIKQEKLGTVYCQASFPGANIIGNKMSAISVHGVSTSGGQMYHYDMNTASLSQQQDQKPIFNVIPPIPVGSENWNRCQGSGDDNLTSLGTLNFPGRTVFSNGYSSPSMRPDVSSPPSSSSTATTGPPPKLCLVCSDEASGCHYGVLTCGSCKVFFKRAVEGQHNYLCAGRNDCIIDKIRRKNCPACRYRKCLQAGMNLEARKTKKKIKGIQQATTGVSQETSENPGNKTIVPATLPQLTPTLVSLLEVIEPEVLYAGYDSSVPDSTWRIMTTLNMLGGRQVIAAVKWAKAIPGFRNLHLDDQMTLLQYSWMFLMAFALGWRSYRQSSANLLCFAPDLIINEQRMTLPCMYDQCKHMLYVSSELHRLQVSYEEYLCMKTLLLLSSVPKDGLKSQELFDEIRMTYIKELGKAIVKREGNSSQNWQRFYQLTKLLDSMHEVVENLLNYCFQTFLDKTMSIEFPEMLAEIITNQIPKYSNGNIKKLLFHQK
In short: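 Cells plated, rested 4 h at 37 C/5% CO2; compounds in DMSO pin-transferred; dexamethasone added to 5 nM final; 18 h at 37 C; B/G FRET substrate added, 2 h room temperature; fluorescence measured.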

[19] = biological target: Glucocorticoid receptor (Homo sapiens) (UniProt P04150); assay: qHTS assay to identify small molecule agonists of the glucocorticoid receptor (GR) signaling pathway (AID 720691; active = well fitted activation curve with a large enough effect in the signal ratio in the repeat runs, not every such curve was filed as active; the % refers to the signal ratio)
In short: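 Agonist mode in a HeLa line carrying a GRE-controlled beta-lactamase reporter. Compounds act for 18 h at 37 C before a 2 h room-temperature FRET substrate step and fluorescence reading.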
% is set by controls: 0 for no effect and ±100 for the full control effect.

CC(N)C(=O)OC(C)(C)Cc1ccc(Cl)cc1 (configuration not stated)
inactive: outcome [1] | Potency [2] | outcome [3] | Potency [4] | outcome [5] | outcome [6] | outcome [7] | outcome [8] | outcome [9] | outcome [10] | outcome [11] | outcome [12] | outcome [13] | outcome [14] | outcome [15] | outcome [16]

CNC(=O)[C@H]1O[C@@H](n2cnc3c(NCc4cc(Cl)ccc4OCc4cc(C)no4)ncnc32)[C@H](O)[C@@H]1N
inactive: outcome [1] | Potency [2] | outcome [3] | Potency [4] | outcome [5] | outcome [6] | outcome [7] | outcome [8] | outcome [17] | outcome [9] | outcome [11] | outcome [12] | outcome [13] | outcome [14] | outcome [15] | outcome [16] | outcome [18]

CCO[Si](CCCS)(OCC)OCC
inactive: outcome [1] | Potency [2] | outcome [3] | Potency [4] | outcome [5] | outcome [6] | outcome [7] | outcome [17] | outcome [9] | outcome [11] | outcome [12] | outcome [13] | outcome [14] | outcome [15] | outcome [16] | Potency [19] | outcome [18]

CN1C(C)(C)CCCC1(C)C
inactive: outcome [1] | Potency [2] | outcome [3] | Potency [4] | outcome [5] | outcome [6] | outcome [7] | outcome [8] | outcome [9] | outcome [10] | outcome [11] | outcome [12] | outcome [13] | outcome [14] | outcome [15] | outcome [16]

Nc1ccc2cc(S(=O)(=O)O)cc(O)c2c1
inactive: outcome [1] | Potency [2] | outcome [3] | Potency [4] | outcome [5] | outcome [6] | outcome [7] | outcome [8] | outcome [17] | outcome [9] | outcome [11] | outcome [12] | outcome [15]

C[C@@H](O)[C@H]1C(=O)N2C(C(=O)O)=C(SCCN=CN)C[C@H]12
inactive: outcome [1] | Potency [2] | outcome [3] | Potency [4] | outcome [5] | fluorescence, relative to Rose Bengal [6] -0.493% [at 18.6 µM] | fluorescence, % of fluorescein control [7] -0.19% [at 18.6 µM] | fluorescence, % of triamterene [8] 1.22% [at 18.6 µM] | fluorescence, % of fluorescent control [17] 0.0064% [at 18.6 µM] | fluorescence, % of fluorescein [9] 0.0698% [at 18.6 µM] | fluorescence, % of fluorescent control [12] -0.0922% [at 18.6 µM] | fluorescence, % of Rose Bengal [13] 0.208% [at 18.6 µM] | fluorescence, % of fluorescent control [14] 1.1% [at 18.6 µM] | fluorescence, % of fluorescein control [15] 0.0651% [at 18.6 µM] | fluorescence, % of fluorescent control [16] 0.982% [at 18.6 µM] | outcome [18]

CCCCCCCCC(=O)Cl
inactive: outcome [1] | Potency [2] | outcome [3] | Potency [4] | outcome [5] | outcome [6] | outcome [7] | outcome [8] | outcome [17] | outcome [9] | outcome [11] | outcome [12] | outcome [13] | outcome [14] | outcome [16]

Cc1cc(NC(=O)C2=C(O)c3ccccc3S(=O)(=O)N2C)no1
inactive: outcome [1] | Potency [2] | outcome [3] | Potency [4] | outcome [5] | outcome [6] | outcome [7] | outcome [8] | outcome [9] | outcome [10] | outcome [11] | outcome [12] | outcome [13] | outcome [14] | outcome [15] | outcome [16] | Potency [19] | outcome [18]

CCCCCCCCOS(=O)(=O)O
inactive: outcome [1] | Potency [2] | outcome [3] | Potency [4] | outcome [5] | outcome [6] | outcome [7] | outcome [17] | outcome [9] | outcome [11] | outcome [12] | outcome [13] | outcome [14] | outcome [15] | outcome [16] | outcome [18]

CC1=CCC(C(C)C)=CC1
inactive: outcome [1] | Potency [2] | outcome [3] | Potency [4] | outcome [6] | outcome [7] | outcome [8] | outcome [17] | outcome [9] | outcome [10] | outcome [11] | outcome [12] | outcome [13] | outcome [14] | outcome [15] | outcome [16]

CC(S)C(=O)NCC(=O)O (configuration not stated)
inactive: outcome [1] | Potency [2] | outcome [3] | Potency [4] | outcome [6] | outcome [7] | outcome [8] | outcome [17] | outcome [9] | outcome [10] | outcome [11] | outcome [12] | outcome [13] | outcome [14] | outcome [15] | outcome [16]

O=C(O)C(=O)Cc1ccccc1
inactive: outcome [1] | Potency [2] | outcome [3] | Potency [4] | outcome [5] | outcome [6] | outcome [7] | outcome [8] | outcome [17] | outcome [9] | outcome [11] | outcome [12] | outcome [13] | outcome [14] | outcome [16] | outcome [18]

O=S(=O)(O)CCN1CCN(CCO)CC1
inactive: outcome [1] | Potency [2] | outcome [3] | Potency [4] | outcome [5] | outcome [6] | outcome [7] | outcome [8] | outcome [17] | outcome [9] | outcome [12] | outcome [13] | outcome [14] | outcome [15] | outcome [16] | outcome [18]

COCCOC(=O)C1=C(C)NC(C)=C(C(=O)OC(C)C)C1c1cccc([N+](=O)[O-])c1 (configuration not stated)
inactive: outcome [1] | Potency [2] | outcome [3] | Potency [4] | outcome [5] | outcome [6] | outcome [7] | outcome [17] | outcome [9] | outcome [10] | outcome [11] | outcome [12] | outcome [13] | outcome [14] | outcome [15] | outcome [16]

CC1COc2ccccc2N1 (configuration not stated)
inactive: outcome [1] | Potency [2] | outcome [3] | Potency [4] | outcome [5] | outcome [6] | outcome [7] | outcome [8] | outcome [17] | outcome [9] | outcome [11] | outcome [12] | outcome [13] | outcome [14] | outcome [15] | outcome [16] | Potency [19] | outcome [18]
